Mdm2 MdmX PPI: human Mdm2/MdmX binding inhibition; inhibition, % at 8 µM; SaOS-2 split-luciferase Mdm2/MdmX complementation, luminescence; actives 3% (n = 330,000);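 active means inhibition of at least 50% at 8 µM in the primary screen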
Shn3 inh set2: inhibitors of Schnurri-3 3'UTR reporter in osteoblasts; Clone20 osteoblast Shn3 3'UTR firefly luciferase, 24 h; actives 0.52% (n = 360,000); inhibition, % at 12.5 µM;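 active means mean inhibition of at least 75% with every replicate also reaching 75%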
Gli-Sufu antag: blocks Gli-Sufu signaling in a luciferase reporter; Sufu-KO-LIGHT fibroblasts, Gli luciferase reporter luminescence; inhibition, % at 5 µM; actives 0.74% (n = 340,000);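 active means inhibition above about 55%, limit read from the data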
Jurkat NFkB inh: inhibitors of the PMA/ionomycin-induced NF-kB reporter in Jurkat cells; PMA/ionomycin-induced NF-kB luciferase reporter, luminescence; AID 435003; inhibition, % at 4 µM; actives 0.53% (n = 330,000); in the data active means inhibition above about 50%
697 NFkB inh: lowers PMA/ionomycin-induced NF-kB signal in 697 B cells | 697 B-cell NF-kB luciferase reporter, 16 h | inhibition, % at 4 µM | actives 0.33% (n = 330,000) | AID 435022; in the data active means inhibition above about 35%
Mdm2 MdmX conf: confirmation of human Mdm2/MdmX interaction inhibitors; shares compounds with Mdm2 MdmX PPI; Mdm2-MdmX binding, luminescent assay; inhibition, % at 8 µM; actives 55% (n = 10,000); in the data active means inhibition above about 40%
Full FLuc ctr: inhibits full-length luciferase, flagging false Mdm2/MdmX hits; shares compounds with Mdm2 MdmX PPI; SaOS-2 full-length luciferase counterscreen, luminescence; inhibition, % at 8 µM; actives 77% (n = 6,200); AID 504607;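 active means mean inhibition at 8 µM reaching about 37%, which flags the compound as non-specific, limit read from the data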;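 further: p53-null SaOS-2 cells with luciferase driven by a doxycycline-inducible promoter; compound on cells about two nights before reading with doxycycline added after day one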
Large screens that a line does not name were inactive (follow-up assays come after a bar, where shown); ! = a repeat was not active. Rows were chosen to be rich in hits. Some 3.8% of all compounds tested hit in one or more screens of this group.

Cc1ccc(NC(=O)c2ccccc2NS(=O)(=O)c2ccc(Cl)s2)cc1S(=O)(=O)N1CCOCC1	Mdm2 MdmX PPI 66.5 | Mdm2 MdmX conf 45.4 | Full FLuc ctr 52.2
COc1ccccc1-c1cccc([C@@H]2C[C@H]3[C@@H](CN2)CON3C)c1	none (no result: Mdm2 MdmX PPI, Jurkat NFkB inh, 697 NFkB inh)
O=C(c1ccccc1)c1ccc(N2CCN(C(=O)c3ccc(F)cc3F)CC2)c(F)c1	none (no result: Mdm2 MdmX PPI, Gli-Sufu antag, Jurkat NFkB inh, 697 NFkB inh)
Cc1[nH]nc2ncc(C(=O)c3ccccc3O)cc12	Mdm2 MdmX PPI 80.9 | Mdm2 MdmX conf 80.9 | Full FLuc ctr inactive
Cc1ccc(-c2nc(NC(=O)c3nn(C)cc3[N+](=O)[O-])sc2C)cc1	Mdm2 MdmX PPI 79, Shn3 inh set2 93 | Mdm2 MdmX conf 100 | Full FLuc ctr 53
CCOC(=O)C1CCN(C(=O)c2c(C)oc3c2C(=O)c2ccccc2C3=O)CC1	Mdm2 MdmX PPI 58 | Mdm2 MdmX conf 45 | Full FLuc ctr 67
COc1cccc(NC(=O)C(=O)N/N=C/c2cc(C)n(-c3ccc(Cl)c(Cl)c3)c2C)c1	Mdm2 MdmX PPI 55 | Mdm2 MdmX conf inactive
COc1ccccc1NS(=O)(=O)c1ccc(C(=O)NCC(c2cccs2)N2CCOCC2)cc1 (centres undefined)	none
Cc1nc(C)c(-c2csc(Nc3ccc(N)cc3)n2)s1	none
O=C(Nc1nccs1)c1cc(-c2ccccn2)nc2c(Cl)cccc12	Mdm2 MdmX PPI 77.9 | Mdm2 MdmX conf inactive
O=c1[nH][nH]c(-c2ccccc2)c1C=Nc1ccc(OC(F)(F)F)cc1	none
Cc1ccc(NC(=O)NNC(=O)Cn2nc(-c3ccccc3)c(-c3ccccc3)c(C#N)c2=O)cc1	Mdm2 MdmX PPI 53 | Mdm2 MdmX conf 57 | Full FLuc ctr 92
CCCn1c2ccccc2c2nnc(SC(CC)C(=O)Nc3cc(C)on3)nc21 (centres undefined)	none
O=C(Nc1ccc2nc(C3CC3)n(Cc3ccc(F)cc3)c(=O)c2c1)c1ccco1	none
N=c1n(CCN2CCCCC2)c2ccccc2n1CC(=O)c1cccc([N+](=O)[O-])c1	Mdm2 MdmX PPI 73 | Mdm2 MdmX conf inactive
COc1ccc(-c2csc(C(C)(O)c3ccc(F)c(F)c3)n2)cc1 (centres undefined)	none (no result: Mdm2 MdmX PPI, Gli-Sufu antag, Jurkat NFkB inh, 697 NFkB inh)
COc1ccc(C(=O)Nn2c(SCC(=O)c3ccccc3)nc3ccccc3c2=O)cc1	Mdm2 MdmX PPI 54 | Mdm2 MdmX conf 52 | Full FLuc ctr 127
COc1ccc(/C=C/C(=O)C(C(N)=O)=C2SCCS2)cc1	none
CCOc1ccc(-c2nnc(NC(=O)c3ccc(OCC(C)C)c(OC)c3)o2)cc1	Mdm2 MdmX PPI 57 | Mdm2 MdmX conf 57 | Full FLuc ctr inactive
Cc1c(CCOC(=O)C23CC4CC(CC(C4)C2)C3)sc[n+]1Cc1ccccc1	none
CC(C)OC(=O)CC1C(=O)NCCN1C(=S)NC(=O)c1cccs1 (centres undefined)	none
C/C=C1\COC(C(=O)NCCCN2CCCC2=O)(C(F)(F)F)C=C1C=C(C)C (centres undefined)	none
COc1ccc(C(=O)N/C(=C\c2ccccc2)C(=O)Nc2ccc(C(=O)NCC(=O)O)cc2)cc1	none
O=C(CN1CCCc2ccccc21)N/N=C/c1ccccc1	none
Cc1ccc2sc(N(CCCN(C)C)C(=O)c3ccc(S(=O)(=O)N4CCOCC4)cc3)nc2c1C	none
COc1cccc(NC(=O)c2ccccc2N2C(=O)C3C4C=CC(C4)C3C2=O)c1 (centres undefined)	none
COc1ccc(CCN(C)C(=O)CN2C(=O)NC3(CCCCC3C)C2=O)cc1OC (centres undefined)	none
O=S(=O)(Cc1nnnn1-c1ccc(Br)cc1)c1ccccc1	none (no result: Mdm2 MdmX PPI, Gli-Sufu antag, Jurkat NFkB inh, 697 NFkB inh)
Cc1cc(C(=O)OCC(=O)N(CC(C)C)c2c(N)n(Cc3ccccc3)c(=O)[nH]c2=O)c(C)o1	none
Cc1cc(C(=O)Cn2ncc(Cl)c(Cl)c2=O)c(C)n1CC(F)(F)F	Mdm2 MdmX PPI 98 | Mdm2 MdmX conf 67 | Full FLuc ctr inactive
N=c1n(CCCOc2ccccc2Cl)c2ccccc2n1CC(N)=O	Mdm2 MdmX PPI 65 (no result: Shn3 inh set2) | Mdm2 MdmX conf 42 | Full FLuc ctr 63
NNS(=O)(=O)c1ccc(Sc2ccccn2)c([N+](=O)[O-])c1	none
COc1ccc(C2C3C(C)=NN=C3CC(C)(O)C2C(C)=O)cc1 (centres undefined)	none
CS(=O)(=O)c1ccc(NC(=O)CCCc2nc3ccccc3c(=O)[nH]2)cc1	none
COc1ccc(-c2cc(C3CCNCC3)[nH]n2)cc1	none
O=C1C2CC3N1CCC31c3ccccc3-n3c1c2ccc3=O (centres undefined)	none (no result: Mdm2 MdmX PPI, Jurkat NFkB inh, 697 NFkB inh)
CCOC(=S)SCC(=O)Nc1nc(-c2ccc(Br)cc2)cs1	Mdm2 MdmX PPI 84 | Mdm2 MdmX conf 76 | Full FLuc ctr 102
CC1(C(=O)NCc2ccc(C(F)(F)F)cc2)CCN1C1Cc2ccccc2C1 (centres undefined)	none (no result: Mdm2 MdmX PPI, Gli-Sufu antag, Jurkat NFkB inh, 697 NFkB inh)
Cc1cccn2c(=O)c(C=NCCO)c(Nc3ccc(Cl)cc3)nc12	Mdm2 MdmX PPI 53.1 (no result: Shn3 inh set2, Gli-Sufu antag) | Mdm2 MdmX conf inactive
CC[C@H](C)C(=O)O[C@H]1C[C@@H](C)C=C2C=C[C@H](C)[C@H](CC[C@@H]3C[C@@H](O)CC(=O)O3)[C@H]21	Mdm2 MdmX PPI 53! | Mdm2 MdmX conf inactive
Cc1c(NC(=O)Nc2ccccc2Cl)c(=O)n(-c2ccccc2)n1C	none
CCCCC(=O)Nc1cc2nn(-c3ccc(OC)cc3)nc2cc1C	none
CN(C)S(=O)(=O)c1ccc(-c2csc(N/N=C/c3ccco3)n2)cc1	Mdm2 MdmX PPI 72 | Mdm2 MdmX conf inactive
O=C(Nc1cccc2c1CCCC2)c1cc([N+](=O)[O-])ccc1Cl	Mdm2 MdmX PPI 62.1 | Mdm2 MdmX conf inactive
COc1ccc(NC(=O)CN2C(=O)NC(C)(c3ccccc3)C2=O)c(OC)c1 (centres undefined)	none
C[C@@H]1CN([C@H](C)CO)C(=O)c2cc(NC(=O)Nc3ccc(C(F)(F)F)cc3)ccc2O[C@H]1CN(C)S(=O)(=O)c1cccs1	Mdm2 MdmX PPI 81 | Mdm2 MdmX conf 51 | Full FLuc ctr 44
Cc1cc2oc(=O)cc(Cn3ncc(Cl)c(Cl)c3=O)c2cc1Cl	Mdm2 MdmX PPI 96, Shn3 inh set2 97 | Mdm2 MdmX conf 98 | Full FLuc ctr 54
CC(C)Oc1ccc(C(CCNCc2ccc(O)cc2)c2ccccc2)cc1 (centres undefined)	Mdm2 MdmX PPI 91.2 | Mdm2 MdmX conf 69.7 | Full FLuc ctr 57.5
CCOC(=O)c1ccc(N=c2sc(C(=O)OC)cc(=O)n2Cc2ccco2)cc1	Mdm2 MdmX PPI 55 | Mdm2 MdmX conf inactive
C/C(=N\NC(=O)COc1cccc(C)c1)c1ccc2ccccc2c1O	Mdm2 MdmX PPI 52 | Mdm2 MdmX conf 61 | Full FLuc ctr inactive

From PubChem
